Data on one sequence can be found in article PMC7862700, “An all-to-all approach to the identification of sequence-specific readers for epigenetic DNA modifications on cytosine”.

Holding throughout (assay): DAPPL (digital affinity profiling via proximity ligation, sequencing); 10 mM Tris-HCl pH 7.5, 50 mM NaCl, 1 mM DTT, 4% glycerol, room temperature, 30 min; GST-TFs on glutathione beads, 16-mer random dsDNA library, 0.1% formaldehyde crosslink after washing; high values mean tight binding
For one assay, the target named is T1, ELK1 (Homo sapiens, UniProt P19419 1-428).
T1 sequence: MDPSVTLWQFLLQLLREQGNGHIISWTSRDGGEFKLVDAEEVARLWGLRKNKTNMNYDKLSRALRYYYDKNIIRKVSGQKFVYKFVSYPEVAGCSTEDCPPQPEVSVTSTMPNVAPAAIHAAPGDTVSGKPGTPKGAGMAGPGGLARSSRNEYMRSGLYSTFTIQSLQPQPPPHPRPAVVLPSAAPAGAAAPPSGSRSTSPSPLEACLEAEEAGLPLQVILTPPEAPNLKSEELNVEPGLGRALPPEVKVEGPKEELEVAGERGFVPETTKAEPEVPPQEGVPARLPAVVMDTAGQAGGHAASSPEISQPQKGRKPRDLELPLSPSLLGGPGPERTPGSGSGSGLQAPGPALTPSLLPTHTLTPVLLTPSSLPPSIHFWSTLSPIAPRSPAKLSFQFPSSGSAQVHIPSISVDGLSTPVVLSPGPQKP
As to conditions: protein: recombinant; tags: N-terminal GST; dsDNA, one strand shown. The method, boiled down:
(§1)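 Human transcription factors carrying a GST fusion were produced in yeast, bound to glutathione beads, tagged with DNA barcodes and pooled together with a tag-only sample. Each pool was held with 200 nmole of a random double-stranded 16-mer DNA library in Tris/NaCl/DTT/glycerol buffer for 30 min at room temperature, then washed, crosslinked in 0.1% formaldehyde, proximity-ligated with BsaI/T4 ligase (1 h, 37 °C), PCR-amplified and sequenced on an Illumina NextSeq500. Binding signal is the read frequency of each hexamer for a given factor divided by its frequency in the tag-only sample.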

Another assay has as its target T2, GABPA (Homo sapiens, UniProt Q06546 1-454).
T2 sequence: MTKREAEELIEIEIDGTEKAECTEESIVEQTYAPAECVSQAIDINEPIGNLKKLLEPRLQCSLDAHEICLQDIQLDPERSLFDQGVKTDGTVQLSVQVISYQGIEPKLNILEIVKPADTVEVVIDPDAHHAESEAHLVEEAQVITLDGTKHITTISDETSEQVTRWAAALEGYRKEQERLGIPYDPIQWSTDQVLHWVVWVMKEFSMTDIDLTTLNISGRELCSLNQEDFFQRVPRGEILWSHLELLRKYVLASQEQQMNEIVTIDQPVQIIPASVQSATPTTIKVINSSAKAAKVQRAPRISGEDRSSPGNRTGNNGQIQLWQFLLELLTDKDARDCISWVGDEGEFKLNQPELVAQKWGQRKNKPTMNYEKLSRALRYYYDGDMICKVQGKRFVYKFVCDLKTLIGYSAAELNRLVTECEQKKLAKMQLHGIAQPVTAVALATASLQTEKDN
As to conditions: protein: recombinant; tags: N-terminal GST; dsDNA, one strand shown. The method, boiled down: as §1

For the next assay, the target named is ELF1 (Homo sapiens, UniProt P32519 1-619). As to conditions: protein: recombinant; tags: N-terminal GST; dsDNA, one strand shown. The method, boiled down: as §1
Sequence of ELF1 (P32519 whole entry): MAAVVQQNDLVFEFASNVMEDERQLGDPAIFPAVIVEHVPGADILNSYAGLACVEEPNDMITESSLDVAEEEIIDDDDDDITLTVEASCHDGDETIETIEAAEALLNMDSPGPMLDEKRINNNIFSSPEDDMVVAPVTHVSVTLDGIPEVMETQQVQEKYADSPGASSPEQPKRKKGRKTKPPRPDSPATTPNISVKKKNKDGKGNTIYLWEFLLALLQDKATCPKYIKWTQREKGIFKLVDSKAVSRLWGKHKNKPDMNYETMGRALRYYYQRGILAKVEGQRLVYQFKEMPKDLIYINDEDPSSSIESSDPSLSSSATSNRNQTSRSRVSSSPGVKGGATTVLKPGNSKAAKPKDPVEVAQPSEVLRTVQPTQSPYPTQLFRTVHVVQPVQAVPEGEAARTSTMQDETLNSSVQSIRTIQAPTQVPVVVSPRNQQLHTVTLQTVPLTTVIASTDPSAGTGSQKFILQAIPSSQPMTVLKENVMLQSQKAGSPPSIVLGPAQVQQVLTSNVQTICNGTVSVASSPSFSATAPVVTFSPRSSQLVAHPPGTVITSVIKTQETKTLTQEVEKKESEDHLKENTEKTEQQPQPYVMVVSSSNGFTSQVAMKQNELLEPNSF
The next assay deals with SPI1 (Homo sapiens, UniProt P17947 1-270). The following applies: protein: recombinant; tags: N-terminal GST; dsDNA, one strand shown. The method, boiled down:
as §1

Another assay addresses HSF1 (Homo sapiens, UniProt Q00613 1-529). The following applies: protein: recombinant; tags: N-terminal GST; chain copies: 3; dsDNA, one strand shown. The method, boiled down: as §1
In another assay the target is ELF4 (Homo sapiens, UniProt Q99607 1-663). As to conditions: protein: recombinant; tags: N-terminal GST; dsDNA, one strand shown. The method, boiled down: as §1
Sequence of ELF4 (Q99607 whole entry): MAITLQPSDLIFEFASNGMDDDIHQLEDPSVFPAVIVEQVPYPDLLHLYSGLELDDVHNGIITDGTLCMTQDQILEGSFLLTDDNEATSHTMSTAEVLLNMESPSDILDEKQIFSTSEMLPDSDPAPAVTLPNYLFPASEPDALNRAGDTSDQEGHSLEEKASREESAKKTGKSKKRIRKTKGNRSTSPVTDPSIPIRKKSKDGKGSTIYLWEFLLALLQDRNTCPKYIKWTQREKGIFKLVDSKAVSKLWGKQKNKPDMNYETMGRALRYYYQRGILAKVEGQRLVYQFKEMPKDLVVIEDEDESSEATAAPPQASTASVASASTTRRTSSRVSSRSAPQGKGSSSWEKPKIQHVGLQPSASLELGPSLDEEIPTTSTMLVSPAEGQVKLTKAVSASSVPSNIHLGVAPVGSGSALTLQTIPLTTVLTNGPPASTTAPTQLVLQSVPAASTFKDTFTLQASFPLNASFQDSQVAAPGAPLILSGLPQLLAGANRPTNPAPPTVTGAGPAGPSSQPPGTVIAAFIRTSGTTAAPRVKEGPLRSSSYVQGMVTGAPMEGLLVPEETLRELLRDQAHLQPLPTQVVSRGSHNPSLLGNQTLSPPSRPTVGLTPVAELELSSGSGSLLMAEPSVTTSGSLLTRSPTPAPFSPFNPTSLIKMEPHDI
A further assay deals with T3, ELK4 (Homo sapiens, UniProt P28324-2 1-405).
T3 sequence: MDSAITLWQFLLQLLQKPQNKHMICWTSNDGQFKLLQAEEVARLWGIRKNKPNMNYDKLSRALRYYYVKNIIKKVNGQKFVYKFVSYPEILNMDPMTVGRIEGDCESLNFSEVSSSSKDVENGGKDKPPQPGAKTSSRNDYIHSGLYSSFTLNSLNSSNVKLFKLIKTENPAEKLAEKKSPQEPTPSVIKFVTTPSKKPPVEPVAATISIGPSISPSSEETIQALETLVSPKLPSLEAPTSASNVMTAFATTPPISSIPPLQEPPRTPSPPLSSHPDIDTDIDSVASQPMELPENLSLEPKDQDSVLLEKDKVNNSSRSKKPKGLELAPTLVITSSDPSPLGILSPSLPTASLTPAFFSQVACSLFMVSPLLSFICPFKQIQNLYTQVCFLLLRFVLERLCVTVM
The following applies: protein: recombinant; tags: N-terminal GST; dsDNA, one strand shown. The method, boiled down: as §1

The next assay has as its target T4, ETV2 (Homo sapiens, UniProt O00321 1-342).
T4 sequence: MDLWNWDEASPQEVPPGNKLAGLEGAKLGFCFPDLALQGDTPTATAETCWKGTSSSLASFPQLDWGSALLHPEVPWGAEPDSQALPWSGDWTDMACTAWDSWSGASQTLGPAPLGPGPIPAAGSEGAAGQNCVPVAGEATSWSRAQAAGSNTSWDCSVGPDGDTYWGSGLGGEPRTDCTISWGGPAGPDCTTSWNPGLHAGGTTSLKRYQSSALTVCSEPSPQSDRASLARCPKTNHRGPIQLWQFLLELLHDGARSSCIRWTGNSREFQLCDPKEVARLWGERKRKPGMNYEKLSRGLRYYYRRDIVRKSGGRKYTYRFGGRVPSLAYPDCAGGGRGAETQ
As to conditions: protein: recombinant; tags: N-terminal GST; dsDNA, one strand shown. Put shortly:
as §1

Another assay has as its target T5, ELF3 (Homo sapiens, UniProt P78545 1-371).
T5 sequence: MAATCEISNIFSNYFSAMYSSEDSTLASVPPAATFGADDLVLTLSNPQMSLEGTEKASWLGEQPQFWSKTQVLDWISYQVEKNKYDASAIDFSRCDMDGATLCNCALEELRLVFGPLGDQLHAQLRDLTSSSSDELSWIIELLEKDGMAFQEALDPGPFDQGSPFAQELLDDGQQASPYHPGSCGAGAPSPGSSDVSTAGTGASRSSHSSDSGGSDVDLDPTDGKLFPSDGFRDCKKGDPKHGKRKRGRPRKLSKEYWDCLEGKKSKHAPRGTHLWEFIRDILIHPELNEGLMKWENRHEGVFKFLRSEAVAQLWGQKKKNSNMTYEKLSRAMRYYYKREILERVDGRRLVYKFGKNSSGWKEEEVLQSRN
As to conditions: protein: recombinant; tags: N-terminal GST; dsDNA, one strand shown. The method, boiled down: as §1

Sequence of HSF1 (Q00613 whole entry): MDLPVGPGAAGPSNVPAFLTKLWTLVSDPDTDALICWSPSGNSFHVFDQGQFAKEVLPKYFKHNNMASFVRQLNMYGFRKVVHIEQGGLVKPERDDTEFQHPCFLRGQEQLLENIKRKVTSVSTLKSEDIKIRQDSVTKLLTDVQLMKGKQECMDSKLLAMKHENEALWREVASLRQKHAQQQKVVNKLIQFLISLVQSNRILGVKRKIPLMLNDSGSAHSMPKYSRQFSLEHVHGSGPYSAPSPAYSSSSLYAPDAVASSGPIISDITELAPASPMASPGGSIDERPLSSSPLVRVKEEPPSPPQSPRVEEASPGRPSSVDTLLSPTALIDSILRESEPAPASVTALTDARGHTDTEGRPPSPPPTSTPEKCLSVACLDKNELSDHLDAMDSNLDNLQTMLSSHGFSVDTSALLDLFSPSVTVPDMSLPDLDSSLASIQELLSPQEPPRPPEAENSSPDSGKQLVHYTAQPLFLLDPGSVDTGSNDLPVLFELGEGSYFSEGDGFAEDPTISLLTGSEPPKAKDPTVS

Turning to AGAATA, the binding signal with ELK1 was 1.04 fold enrichment (6-mer frequency, TF over GST control); with GABPA, 1 fold enrichment (6-mer frequency, TF over GST control); with ELF1, 1.01 fold enrichment (6-mer frequency, TF over GST control); with SPI1, 1 fold enrichment (6-mer frequency, TF over GST control); with HSF1, 2.32 fold enrichment (6-mer frequency, TF over GST control); with ELF4, 1.06 fold enrichment (6-mer frequency, TF over GST control). Moreover, the binding signal in the assay with ELK4 was 1.02 fold enrichment (6-mer frequency, TF over GST control); with ETV2, 1.07 fold enrichment (6-mer frequency, TF over GST control); in the assay with ELF3 it was 1.04 fold enrichment (6-mer frequency, TF over GST control).
